Data: PubChem BioAssay (Tox21)
Records with an inconclusive call do not appear. Calls of active or inactive are those of the source. Calls follow the shape of the dose curve; as a rule, active = well fitted activation curve with a large enough effect in the repeat runs; inconclusive = weak or mixed curves; inactive = flat fitted curve, though single readings scatter.

Experiment: A CellTox Green Cytotoxicity Assay to monitor cytotoxicity in HEK293 cells - 24 hour (AID 1224875); also: potency is read from the fitted curve at half-maximal effect
Details: CellTox Green fluorescence; series mostly up to 76.8 µM; activity change: at the top concentration
Method in brief: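 Seeding of HEK293 cells together with cytotoxicity dye preceded a 5 h incubation at 37 C/5% CO2. Test compounds in DMSO were then added and fluorescence monitored across 40 h.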
% is scaled to controls: 0 for no effect and ±100 for the full control effect.
Also: nearly all actives have a fitted effect of over 45% in size.

SMILES	activity change	Potency
COc1ccc(-c2nc3ccc(C4=NNC(=O)CC4C)cc3[nH]2)cc1 (stereo unspecified)	-22.2% [at 35.3 µM, stronger effect = higher value] (inactive)	
CN1CCC(=C2c3ccccc3Sc3ccccc32)CC1	7.88% [at 35.3 µM, stronger effect = higher value] (inactive)	
CCCCC(=O)OCC(=O)[C@H]1[C@H](C)C[C@H]2[C@@H]3C[C@H](F)C4=CC(=O)C=C[C@]4(C)[C@@]3(F)[C@@H](O)C[C@@]21C	1.91% [at 35.3 µM, stronger effect = higher value] (inactive)	
Clc1ccc2c(c1)CCc1cccnc1C2=C1CCNCC1	14.7% [at 35.3 µM, stronger effect = higher value] (inactive)	
CCn1cc(C(=O)O)c(=O)c2cnc(N3CCNCC3)nc21	9.61% [at 35.3 µM, stronger effect = higher value] (inactive)	
CCOc1ccc(N=Nc2ccc(/C=C/c3ccc(N=Nc4ccc(OCC)cc4)cc3S(=O)(=O)O)c(S(=O)(=O)O)c2)cc1	-34.7% (inactive)	
NS(=O)(=O)c1ccc(N2CCCCS2(=O)=O)cc1	-4.04% [at 35.3 µM, stronger effect = higher value] (inactive)	
CCCCCCCC/C=C\CCCCCCCC(=O)OCC	-11.1% (inactive)	
Nc1cc(C(=O)O)c(O)c(S(=O)(=O)O)c1	-7.15% (inactive)	
ClCCOCCOCCCl	-17.2% (inactive)	
CCN(CC)CCNC(=O)c1cc(Br)c(N)cc1OC	5.1% [at 35.3 µM, stronger effect = higher value] (inactive)	
O=C(O)C(S)C(S)C(=O)O (stereo unspecified)	-17.6% [at 35.3 µM, stronger effect = higher value] (inactive)	
O=[N+]([O-])c1ccc2[nH]ncc2c1	0.384% (inactive)	
C[N+]1(C)CCC(OC(=O)C(O)(c2ccccc2)C2CCCC2)C1 (stereo unspecified)		23.9 µM (active)
CCO[Si](CCCCl)(OCC)OCC	20% (inactive)	
Nc1ncn([C@H]2C[C@H](O)[C@@H](CO)O2)c(=O)n1	-1.52% [at 35.3 µM, stronger effect = higher value] (inactive)	
O=C1OC(=O)C2C3C=CC(C3)C12 (stereo unspecified)	-10.7% (inactive)	
CCCCCCCCO[C@@H]1O[C@H](CO)[C@@H](O)[C@H](O)[C@H]1O	4.6% (inactive)	
C/C(=C(\CCOP(=O)(O)O)SC(=O)c1ccccc1)N(C=O)Cc1cnc(C)nc1N	-4.36% [at 6.97 µM, stronger effect = higher value] (inactive)	
CCN(CC)CCOC(=O)C(c1ccccc1)C1CCCCC1 (stereo unspecified)		23.9 µM (active)
CCCCOC(=O)CCCCCCCC(=O)OCCCC	-13.1% (inactive)	
CN1C[C@H]2c3ccccc3Oc3ccc(Cl)cc3[C@@H]2C1	19% [at 35.3 µM, stronger effect = higher value] (inactive)	
O=C(O)c1ccccc1Cl	-12.8% (inactive)	
Cc1cc(N)c2cc(NC(=O)Nc3ccc4nc(C)cc(N)c4c3)ccc2n1	-36.2% [at 35.3 µM, stronger effect = higher value] (inactive)	
O=C1CCC(=O)O1	-0.729% (inactive)	
O=C(NCCO[N+](=O)[O-])c1cccnc1	-1.48% [at 35.3 µM, stronger effect = higher value] (inactive)	
CCN(CC)CCOC(=O)C(Cc1cccc2ccccc12)CC1CCCO1 (stereo unspecified)	25.9% [at 35.3 µM, stronger effect = higher value] (inactive)	
CCc1cc(C2=C(C(=O)O)N(c3ccccc3C(F)(F)F)S(=O)(=O)c3ccccc32)cc2c1OCO2	-0.89% (inactive)	

Experiment: A CellTox Green Cytotoxicity Assay to monitor cytotoxicity in HepG2 cells - 16 hour (AID 1224876)
Details: CellTox Green fluorescence; series mostly up to 76.8 µM; cytotoxicity increase: at the top concentration
Method in brief: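 Nonlytic assay: viable cells exclude the dye, so fluorescence scales with cell death. HepG2 at 600 cells/well, compounds added after 5 h, signal read across 40 h.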

SMILES	cytotoxicity increase
CN(Cc1ccc(C(C)(C)C)cc1)Cc1cccc2ccccc12	19.9% [at 35.3 µM] (inactive)
COc1ccc(-c2nc3ccc(C4=NNC(=O)CC4C)cc3[nH]2)cc1 (stereo unspecified)	-2.64% [at 35.3 µM] (inactive)
CCCCC(=O)OCC(=O)[C@H]1[C@H](C)C[C@H]2[C@@H]3C[C@H](F)C4=CC(=O)C=C[C@]4(C)[C@@]3(F)[C@@H](O)C[C@@]21C	5.25% [at 35.3 µM] (inactive)
CCn1cc(C(=O)O)c(=O)c2cnc(N3CCNCC3)nc21	6.88% [at 35.3 µM] (inactive)
CCOc1ccc(N=Nc2ccc(/C=C/c3ccc(N=Nc4ccc(OCC)cc4)cc3S(=O)(=O)O)c(S(=O)(=O)O)c2)cc1	-34.9% (inactive)
COc1cc(C(=O)OCCCN2CCCN(CCCOC(=O)c3cc(OC)c(OC)c(OC)c3)CC2)cc(OC)c1OC	10.6% [at 35.3 µM] (inactive)
NS(=O)(=O)c1ccc(N2CCCCS2(=O)=O)cc1	-1.66% [at 35.3 µM] (inactive)
CCCCCCCC/C=C\CCCCCCCC(=O)OCC	1.68% (inactive)
Nc1cc(C(=O)O)c(O)c(S(=O)(=O)O)c1	-1.45% (inactive)
C/C=C/C(=O)CC	-0.573% [at 15.8 µM] (inactive)
CCN(CC)CCNC(=O)c1cc(Br)c(N)cc1OC	5.58% [at 35.3 µM] (inactive)
O=C(O)C(S)C(S)C(=O)O (stereo unspecified)	-16.6% [at 35.3 µM] (inactive)
O=[N+]([O-])c1ccc2[nH]ncc2c1	-10.5% (inactive)
CCCCCCCCCCO[C@@H]1O[C@H](CO)[C@@H](O)[C@H](O)[C@H]1O	13.2% (inactive)
CN(C)c1ccc(/C=C/c2ccc([N+](=O)[O-])cc2)cc1	19.5% [at 6.97 µM] (inactive)
C[N+]1(C)CCC(OC(=O)C(O)(c2ccccc2)C2CCCC2)C1 (stereo unspecified)	21% [at 35.3 µM] (inactive)
CCO[Si](CCCCl)(OCC)OCC	1.49% (inactive)
Nc1ncn([C@H]2C[C@H](O)[C@@H](CO)O2)c(=O)n1	3.7% [at 35.3 µM] (inactive)
O=C1OC(=O)C2C3C=CC(C3)C12 (stereo unspecified)	-10.6% (inactive)
CCCCCCCCO[C@@H]1O[C@H](CO)[C@@H](O)[C@H](O)[C@H]1O	-0.952% (inactive)
C/C(=C(\CCOP(=O)(O)O)SC(=O)c1ccccc1)N(C=O)Cc1cnc(C)nc1N	0.668% [at 6.97 µM] (inactive)
CCCCOC(=O)CCCCCCCC(=O)OCCCC	-2.28% (inactive)
O=C(O)c1ccccc1Cl	-5.52% (inactive)
Cc1cc(N)c2cc(NC(=O)Nc3ccc4nc(C)cc(N)c4c3)ccc2n1	-45.4% [at 35.3 µM] (inactive)
O=C1CCC(=O)O1	-8.53% (inactive)
O=C(NCCO[N+](=O)[O-])c1cccnc1	-13.1% [at 35.3 µM] (inactive)
C[C@H](CCC(=O)O)[C@H]1CC[C@H]2[C@@H]3CC[C@@H]4C[C@H](O)CC[C@]4(C)[C@H]3C[C@H](O)[C@]12C	22.3% (inactive)
CCc1cc(C2=C(C(=O)O)N(c3ccccc3C(F)(F)F)S(=O)(=O)c3ccccc32)cc2c1OCO2	9.38% (inactive)
